Bioassay records (PubChem BioAssay)
G9a block = qHTS Assay for Inhibitors of Histone Lysine Methyltransferase G9a | G9a H3K9 monomethylation, AlphaScreen, 2 h | Potency, µM (series often up to 102 µM), inactives show at the highest dose activity, negative = inhibition, most hits filed as inhibitors | actives 8.8% (n = 350,000) | AID 504332, 2011; also: % is scaled to controls: 0 for no effect and ±100 for the full control effect; nearly all actives have a fitted effect of over 75% in size
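Methyltransferase reactions run at room temperature for 2 h (20 nM enzyme, 500 nM biotin-H3K9 peptide, 20 uM SAM) after a 15 min compound preincubation; product detected by AlphaScreen beads and anti-H3K9me1 antibody.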
L3MBTL1 block = qHTS Assay for the Inhibitors of L3MBTL1; AlphaScreen L3MBTL1–H3K9me1 peptide binding; Potency, µM (series often up to 57.1 µM), for the others: at the highest dose activity, negative = inhibition, most hits filed as inhibitors; actives 0.66% (n = 230,000); AID 485360, 2010; also: % is scaled to controls: 0 for no effect and ±100 for the full control effect; nearly all actives have a fitted effect of over 60% in size
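First, the protein-peptide complex forms for 30 min at room temperature (L3MBTL1 50 nM, biotinylated H3K9me1 peptide 75 nM). Next, compounds are pin-transferred and incubated 30 min. Finally, AlphaScreen beads are added and read after 30 min.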
HP1b chromo inh = HTS for Inhibitors of HP1-beta Chromodomain Interactions with Methylated Histone Tails. AlphaScreen HP1-beta / biotin-H3K9me3 peptide binding. AID 540317, 2011. actives 0.56% (n = 390,000). Potency, µM (series often up to 114 µM), for inactives: top-dose activity change, negative = inhibition, actives largely listed as inhibitors; also: nearly all actives have a fitted effect of over 70% in size
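HP1-beta protein (50 nM final) preincubated 30 min at room temperature with biotinylated H3(1-18)K9me3 peptide (50 nM) in PBS pH 7.4, 0.01% Tween-20, then compound added for 30 min. AlphaScreen streptavidin donor/nickel chelate acceptor beads (10 ug/mL final), 30 min dark, luminescence read.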
JMJD2A Tudor = qHTS Assay for Inhibitors of JMJD2A-Tudor Domain; actives 4.4% (n = 390,000); Potency, µM (series often up to 114 µM), inactives show at the highest dose activity change, negative = inhibition, usual class: inhibitors; AlphaScreen JMJD2A-Tudor / H3K4me3 peptide binding; Lysine-specific demethylase 4A (Homo sapiens), O75164; also: % is scaled to controls: 0 for no effect and ±100 for the full control effect; nearly all actives have a fitted effect of over 50% in size
Target sequence (O75164 whole entry, looked up, the tested form may be a part): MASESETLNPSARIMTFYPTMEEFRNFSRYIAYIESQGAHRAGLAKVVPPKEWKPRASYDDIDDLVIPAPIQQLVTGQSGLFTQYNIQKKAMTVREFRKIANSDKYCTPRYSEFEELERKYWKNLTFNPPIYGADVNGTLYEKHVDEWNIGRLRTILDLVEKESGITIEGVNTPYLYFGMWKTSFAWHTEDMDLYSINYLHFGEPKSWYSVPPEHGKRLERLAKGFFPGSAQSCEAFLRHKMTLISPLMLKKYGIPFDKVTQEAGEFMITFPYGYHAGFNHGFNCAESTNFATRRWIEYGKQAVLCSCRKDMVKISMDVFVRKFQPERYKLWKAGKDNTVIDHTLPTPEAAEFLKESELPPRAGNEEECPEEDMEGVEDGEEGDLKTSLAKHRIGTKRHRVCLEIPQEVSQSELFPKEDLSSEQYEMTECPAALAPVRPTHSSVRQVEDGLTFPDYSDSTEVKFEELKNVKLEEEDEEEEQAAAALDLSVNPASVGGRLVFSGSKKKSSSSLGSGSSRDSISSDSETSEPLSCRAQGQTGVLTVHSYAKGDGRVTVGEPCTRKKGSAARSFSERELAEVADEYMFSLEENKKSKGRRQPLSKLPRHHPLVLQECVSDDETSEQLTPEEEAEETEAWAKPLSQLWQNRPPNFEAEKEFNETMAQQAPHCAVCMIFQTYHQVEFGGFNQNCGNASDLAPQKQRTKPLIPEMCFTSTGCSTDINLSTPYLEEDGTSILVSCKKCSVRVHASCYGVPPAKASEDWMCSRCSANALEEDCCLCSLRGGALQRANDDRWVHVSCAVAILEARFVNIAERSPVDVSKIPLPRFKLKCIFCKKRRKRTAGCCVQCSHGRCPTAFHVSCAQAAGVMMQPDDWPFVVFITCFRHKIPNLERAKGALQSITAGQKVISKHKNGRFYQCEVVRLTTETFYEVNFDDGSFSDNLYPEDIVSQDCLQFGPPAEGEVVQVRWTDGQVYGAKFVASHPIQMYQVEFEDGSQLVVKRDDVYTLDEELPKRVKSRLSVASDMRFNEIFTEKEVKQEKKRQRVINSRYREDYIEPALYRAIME
Sfp PPTase inh = qHTS Assay for Inhibitors of Bacillus subtilis Sfp phosphopantetheinyl transferase (PPTase); 4'-phosphopantetheinyl transferase ffp (Bacillus subtilis), Q9F4F7; Biochemical Sfp PPTase activity, qHTS; Potency, µM, for the others: largest response in the series, negative = inhibition, most hits filed as inhibitors; actives 3.5% (n = 310,000);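 also: the enzyme is Sfp with the accession as filed and its product quenches rhodamine fluorescence; 0% = enzyme reaction without inhibitor and -100% = no enzyme wells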
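Sfp 15 nM + cpd, 15 min RT; start w/ rhodamine-CoA 5 uM, BHQ-2-YbbR 12.5 uM (final); 50 mM Hepes pH 7.6, 10 mM MgCl2, 0.01% NP-40, 0.01% BSA; read 525/598 nm at 0 and 30 min.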
BAZ2B inh = qHTS Assay for Inhibitors of BAZ2B. Bromodomain adjacent to zinc finger domain protein 2B (Homo sapiens), Q9UIF8. AlphaScreen BAZ2B-H3K14Ac peptide displacement. Potency, µM (series often up to 114 µM), without a hit: top-dose activity change, negative = inhibition, most hits filed as inhibitors. actives 4.4% (n = 360,000). AID 504333, 2011; also: % is scaled to controls: 0 for no effect and ±100 for the full control effect; nearly all actives have a fitted effect of over 60% in size
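AlphaScreen luminescence quantifies BAZ2B engagement of H3K14Ac peptide; the protein and biotinylated peptide are both at 50 nM final, buffer PBS pH 7.4 with 0.01% Tween-20, all steps at room temperature.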
An asterisk follows results filed as active; ? = inconclusive; / = not tested or not shown; [ ] = remark or other dose. Most compounds without a hit are left out; they make up all but 12% or so of the library. Calls follow the shape of the dose curve; as a rule, active = well fitted curve in the direction sought with a large enough effect; inconclusive = small, poorly fitted or top-dose-only effect, or another doubt; inactive = no such curve, though single readings can be large; an effect the other way counts as inactive or inconclusive. Potency is read from the fitted curve at half-maximal effect.

SMILES	G9a block	L3MBTL1 block	HP1b chromo inh	JMJD2A Tudor	Sfp PPTase inh	BAZ2B inh
O=C(O)COc1ccccc1/C=N/NC(=O)CSc1nc2ccccc2s1	71µM*	/	31%	-6%	?	2%
CC1CCCN(C(=S)Nc2ccc(Nc3ccccc3)cc2)C1 (stereo unspecified)	40µM*	-21%	?	?	?	-38%
Cc1cc(C)n2nc3nc(N4CCCCC4)nc(-c4ccco4)c3c2n1	4µM*	-83%	-14%	?	?	79µM*
O=C(O)c1ccccc1C(=O)Nc1ccc(Oc2cccc3ccccc23)cc1	40µM*	?	18%	-35%	2%	50µM*
Cn1c(=O)c2c(nc(Sc3ccccc3N)n2C)n(C)c1=O	10µM*	4%	20%	-26%	-12%	1%
CN1CN(C)C(c2ccncc2)=C1c1ccncc1	40µM*	/	22%	-7%	-11%	-9%
CN(C)CCCNc1c2c(nc3ccccc13)CCC2	40µM*	/	38%	-28%	4%	-4%
CCCOc1ccc(/C=N/Nc2ccc(C(=O)O)cc2)c(OCCC)c1	40µM*	-7%	-15%	?	-27%	?
CCC1CCC2(CC1)NC(CO)(CO)CO2 (stereo unspecified)	11%[59 µM]	3%	22%	-3%	15%	9%
Cn1c(=O)n(Cc2ccc(Br)cc2)c2ccccc21	7%	1%	16%	1%	15%	-6%
COc1ccc(-c2csc(NC(=O)c3ccc(S(=O)(=O)N4CCc5ccccc5C4)cc3)n2)c(OC)c1	0%[59 µM]	2%	12%	-18%	0%	-4%
CC(C)N1CCN(C(=O)c2ccc([N+](=O)[O-])cc2)CC1	/	/	?	79µM*	/	/
CC(NC(=O)CN(C)Cc1nc2ccccc2c(=O)[nH]1)c1ccccc1 (stereo unspecified)	27%[59 µM]	/	32%	14%	-10%	48%
CCOc1ccc(C(=O)c2cc3ccc(O)cc3oc2=O)cc1	2%	/	19%	-4%	19%	5%
O=C(Nc1ccc(Cl)cc1)Nc1nnc(CSCc2ccc(Cl)cc2)s1	12%[59 µM]	5%	24%	-9%	18%	-20%
CN(C)c1ncc2ncc(=O)n(C)c2n1	7%[12.7 µM]	/	/	/	-8%	/
CCOCC(=O)Nc1nnc(COc2ccc(Cl)cc2)s1	4µM*	9%	?	?	28µM*	-2%
CCCC(=O)Nc1nnc(-c2ccc3c(c2)OCCO3)o1	3%	-19%	-7%	?	14%	79µM*
CCN(CC(=O)Nc1c(F)cccc1F)C(=O)Cc1ccc2c(c1)CCC2	10µM*	-3%	?	-9%	/	-6%
COc1ccc(OC)c(C(c2nnnn2C2CCCC2)N2CCc3ccccc3C2)c1 (stereo unspecified)	?	/	11%	-27%	-4%	?
CC1Cc2cc(S(=O)(=O)N3CCC(C(=O)Nc4ccccn4)CC3)ccc2N1C(=O)C1CCC1 (stereo unspecified)	13%	/	21%	-16%	8%	-21%
COC(=O)c1sc(-c2ccc(C(C)(C)C)cc2)cc1NC(=O)CSCC(=O)O	-27%	/	21%	-31%	-3%	-28%
Cc1ccc2[nH]c3ccccc3c(=O)c2c1	2%	/	43%	6%	3%	1%
Cc1cc(NC(=O)/C(C#N)=C\c2ccc(-c3ccc(SC(F)F)cc3)o2)n(-c2ccccc2)n1	/	/	14%	-17%	/	/
O=c1c(-c2ccccc2)nc2cnc(N3CCNCC3)nc2n1-c1ccccc1	1%[0.501 µM]	/	/	/	-8%	/
CC(=O)c1ccc(NS(=O)(=O)c2ccc(-n3cccn3)cc2)cc1	-28%[59 µM]	/	26%	-3%	/	-9%
